This is one part of a sample in which hits are shown more often than they occur.
Tgondii IFNg: T. gondii growth inhibition with IFN-gamma, primary screen, cell-based; Toxoplasma gondii growth in IFN-gamma-treated host cells; hits give low values; 69,000 compounds, 3.8% hits; activity change, negative = inhibition, % (no concentration beside the values); in the data active = activity change below about -70%, passing the limit was not always enough;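 also: host cells are HeLa cells infected with Toxoplasma gondii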
* hit, by the source's call.

What do the screens show for `CCS(=O)(=O)N1CCc2c(CNc3ccnc(C)n3)cncc2C1`?
Tgondii IFNg: 28

How did O=C(COc1ccc(Cl)cc1)ON=C1C2CC3CC(C2)CC1C3 do in these assays?
Tgondii IFNg: -19

Results for Cn1c(SCC(=O)c2ccc3c(c2)OCCO3)nnc1-c1ccc2ccccc2c1 ?
Tgondii IFNg: -95*

What do the screens show for `O=C(Nc1ccc2c3c(cccc13)CC2)c1nc(-n2cnnc2)n[nH]1`?
Tgondii IFNg: -80*

How did CCCn1ncc(C(=O)Nc2ccccc2CN2CCCCC2)c1C do in these assays?
Tgondii IFNg: -52

What do the screens show for `COC(=O)c1sccc1-c1ccc(C(C)=O)o1`?
Tgondii IFNg: -2

What do the screens show for `COc1ccc(CC(=O)N2CCC3(CC2)Nc2ccc(C)c(C)c2-n2cccc23)cc1OC`?
Tgondii IFNg: 33

Results for Cc1nc(CN(C)Cc2ccc(-n3cccn3)cc2)co1 ?
Tgondii IFNg: 11

Results for c1ccc2c(c1)CCC21CCN(Cc2cc3n(n2)CCNC3)CC1 ?
Tgondii IFNg: -7

What do the screens show for `COc1ccc(-c2cc(=S)sc(N)c2C#N)cc1OC`?
Tgondii IFNg: 65

How did CS(=O)(=O)N1CCc2onc(Cn3cccc3)c2C1 do in these assays?
Tgondii IFNg: -33

Results for c1csc(-c2cc(NC3CCNCC3)nc3[nH]ccc23)n1 ?
Tgondii IFNg: -56

What do the screens show for `COc1ccccc1Nc1nnns1`?
Tgondii IFNg: 12

How did CC(=O)N1CC[C@H]2OCC[C@]2(C(=O)NCCc2ccccn2)C1 do in these assays?
Tgondii IFNg: 9

Results for CCOCC1CC2(COCCN2S(=O)(=O)c2cccc(C)c2)CO1 (centres undefined) ?
Tgondii IFNg: 73

What do the screens show for `CN1CCN(C2CCN(C(=O)Nc3cc(Oc4ccc(NC(=O)C5(C(=O)Nc6ccc(F)cc6)CC5)c(F)c4)ccn3)CC2)CC1`?
Tgondii IFNg: -69

How did Oc1ccc(CCC2CCCCN2Cc2ccncc2)cc1 (centres undefined) do in these assays?
Tgondii IFNg: 11

What do the screens show for `CCc1nc(-c2cccc(C)c2)c(-c2ccnc(NC(=O)c3ccccc3)c2)s1`?
Tgondii IFNg: -81*

What do the screens show for `O=C(c1c(F)cccc1F)N1CCOC(c2ccc(Cl)cc2)C1` (centres undefined)?
Tgondii IFNg: -79*

How did CC(C)(O)C#Cc1cccc(C(=O)NC2CCCCNC2=O)c1 (centres undefined) do in these assays?
Tgondii IFNg: 4

What do the screens show for `COc1ccc(C(C)C)cc1CN1CCN(c2ncnc3nc[nH]c23)CC1`?
Tgondii IFNg: 19

How did CN(C)S(=O)(=O)N1CC[C@H]2OCC[C@@]2(COCc2cccnc2)C1 do in these assays?
Tgondii IFNg: -5

What do the screens show for `COC1COC2(CCN(C(=O)Cc3ccccn3)CC2)C1` (centres undefined)?
Tgondii IFNg: -98*

Results for O=C(c1ccc[nH]1)N1CCC2(CCC(OCCO)c3ccccc32)CC1 (centres undefined) ?
Tgondii IFNg: 1

Results for Clc1ccc(-c2cc(-c3cccs3)c(-c3ccccc3)o2)cc1 ?
Tgondii IFNg: 141

What do the screens show for `Cc1cc(S(=O)(=O)N2CCC(c3nc(C(=O)N(C)C)c(C)o3)CC2)ccc1F`?
Tgondii IFNg: -31

How did CCn1c(CCNC(=O)Cc2c(F)cccc2Cl)nnc1SC do in these assays?
Tgondii IFNg: -3

What do the screens show for `COC(=O)c1c(NCCc2c[nH]c3ccccc23)c2ccccc2[nH]c1=O`?
Tgondii IFNg: -89*

How did COc1cccc(C#Cc2ccc3c(c2)O[C@H](CN(C)C(=O)CN2CCOCC2)[C@@H](C)CN([C@@H](C)CO)S3(=O)=O)c1 do in these assays?
Tgondii IFNg: -50

Results for CC(C)OC(=O)c1cn(Cc2c(F)cccc2F)c2sc(-c3ccc(NC(=O)C(C)C)cc3)c(CN(C)Cc3ccccc3)c2c1=O ?
Tgondii IFNg: -80*

Results for CC(C)CN1C[C@@H]2CCN(C(=O)c3cn(C)c4ccccc34)CC[C@H]2S1(=O)=O ?
Tgondii IFNg: 11

How did O=c1[nH]c(-c2ccccc2)nnc1/C=C/c1ccccc1 do in these assays?
Tgondii IFNg: -85*

How did CN(c1ncccn1)C1COC2(CCN(C(=O)c3cccn3C)C2)C1 (centres undefined) do in these assays?
Tgondii IFNg: 5

Results for COC(=O)Nc1ccc(S(=O)(=O)N2CCCCC2)cc1 ?
Tgondii IFNg: 25

Results for C[C@]12CC[C@@H]3c4cc(O)c(O)cc4CC[C@H]3[C@@H]1CC[C@@H]2O ?
Tgondii IFNg: -67

What do the screens show for `COc1ccc(NC(=O)c2nc(Nc3ccccc3)c3ccccc3n2)cc1`?
Tgondii IFNg: 118

What do the screens show for `Cc1nc(C)c(CC(=O)Nc2ncc(Cc3ccc(F)cc3)s2)s1`?
Tgondii IFNg: -80*

What do the screens show for `CCn1nc(C)c(NC(=O)Cn2nc(C3CCCNC3)n(CC)c2=O)c1C` (centres undefined)?
Tgondii IFNg: 5

Results for O=C(c1ccco1)N1CCN(Cc2cnn3cccnc23)CC1 ?
Tgondii IFNg: -2

Results for Cc1nn(Cc2nc(-c3ccc(NC(=O)C4CCCCC4)cc3)oc2C)c(C)c1C ?
Tgondii IFNg: -42

Results for FC(F)(F)c1oc(-c2ccccc2Cl)cc1-c1nc(-c2cccs2)no1 ?
Tgondii IFNg: -4

What do the screens show for `COc1cccc(NC(=O)C23CCN(C(C)=O)CC2C3)c1` (centres undefined)?
Tgondii IFNg: -42

Results for CC(C)N1CCC2(CC(C(=O)NCc3ccc(F)cc3)=NO2)C1 (centres undefined) ?
Tgondii IFNg: 179

Results for Cc1ccccc1N1CCN(Cc2cnc(N3CCOCC3)nc2)C(C)C1 (centres undefined) ?
Tgondii IFNg: -2

Results for Cc1cc(CN(C)C(=O)c2cccc(NCc3ccc(C)s3)c2)on1 ?
Tgondii IFNg: -25

Results for CC(C)n1nnc(CC(=O)NCC2(c3ccccc3F)CCCC2)n1 ?
Tgondii IFNg: 85

What do the screens show for `CCCC(=O)N1CCc2c([nH]c3ccccc23)C12C(=O)Nc1ccc(Br)cc12` (centres undefined)?
Tgondii IFNg: -82*

What do the screens show for `CCCCC(=O)O[C@H]1CC[C@H]2[C@@H]3CCc4cc(O)ccc4[C@H]3CC[C@]12C`?
Tgondii IFNg: -35

What do the screens show for `Cc1cccc(-c2noc(-c3c(O)c4cc(C)ccc4[nH]c3=O)n2)c1`?
Tgondii IFNg: 50

What do the screens show for `CS(=O)(=O)N1CC[C@@H]2C(=O)N(Cc3cccc(F)c3)CCO[C@@H]2C1`?
Tgondii IFNg: 30

Results for CN1CCc2ccccc2Cc2[nH]c3ccccc3c2CC1 ?
Tgondii IFNg: 7

Results for COc1ccc2[nH]c3c(c2c1)CCNC3=O ?
Tgondii IFNg: -89*

Results for O=C(NCC(c1cccnc1)c1c[nH]c2ccccc12)Nc1ccc(Br)cc1F (centres undefined) ?
Tgondii IFNg: -116*

Assay outcomes deposited in PubChem by Broad Institute.
